Data taken from PubChem BioAssay (Tox21).
Results filed as inconclusive are left out. Activity calls are given as the source filed them. Unless noted, calls follow the shape of the dose curve; as a rule, active = well fitted curve in the direction sought with a large enough effect in the repeat runs; inconclusive = weak or mixed curves; inactive = no such curve, though single readings can be large; an effect the other way counts as inactive or inconclusive.

Key:
[1] = molecular target: Thyrotropin receptor (Homo sapiens) (UniProt P16473); experiment: qHTS assay to identify small molecule agonists of the thyroid stimulating hormone receptor (TSHR) signaling pathway (AID 1224843; calls by dose curve; also: nearly all actives have a fitted effect of over 45% in size)
Sequence of Thyrotropin receptor (Homo sapiens) (P16473 whole entry, looked up): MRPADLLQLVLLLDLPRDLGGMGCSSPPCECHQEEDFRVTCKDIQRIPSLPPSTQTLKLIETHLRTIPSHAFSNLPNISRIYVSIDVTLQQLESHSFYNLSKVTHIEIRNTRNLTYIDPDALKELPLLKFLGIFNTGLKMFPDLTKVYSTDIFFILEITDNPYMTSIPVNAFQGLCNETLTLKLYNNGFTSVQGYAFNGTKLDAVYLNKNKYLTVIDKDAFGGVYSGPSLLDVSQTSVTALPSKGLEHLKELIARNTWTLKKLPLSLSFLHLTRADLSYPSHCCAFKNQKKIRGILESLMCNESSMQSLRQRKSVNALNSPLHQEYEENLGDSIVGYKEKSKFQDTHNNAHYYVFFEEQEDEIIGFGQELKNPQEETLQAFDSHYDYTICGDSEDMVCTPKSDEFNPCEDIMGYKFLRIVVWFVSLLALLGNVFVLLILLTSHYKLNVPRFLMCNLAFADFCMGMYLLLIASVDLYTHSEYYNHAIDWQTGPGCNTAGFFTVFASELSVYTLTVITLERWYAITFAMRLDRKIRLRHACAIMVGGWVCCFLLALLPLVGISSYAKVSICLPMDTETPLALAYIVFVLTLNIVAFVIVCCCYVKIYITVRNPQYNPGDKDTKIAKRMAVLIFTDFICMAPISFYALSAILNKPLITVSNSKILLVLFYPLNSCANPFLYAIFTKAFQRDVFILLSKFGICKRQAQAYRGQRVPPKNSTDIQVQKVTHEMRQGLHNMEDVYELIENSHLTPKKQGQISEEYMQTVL
Method in brief: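 Agonist-mode screen: TSHR HEK293 cells received test chemicals for half an hour at room temperature, then HTRF cAMP detection reagents for one hour prior to fluorescence measurement. Each chemical ran as a 15-concentration series, triplicated.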

[2] = qHTS assay to identify small molecule agonists of the hypoxia (HIF-1) signaling pathway - cell viability counter screen (AID 1224844; calls by dose curve; also: nearly all actives have a fitted effect of over 50% in size)
Method in brief: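 HRE-bla ME-180; 0.5% dFBS; cpd 17 h, 37C, 5% CO2; CellTiter-Glo lum., 30 min RT, post-FRET read, same wells.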

[3] = qHTS assay to identify small molecule agonists of H2AX (AID 1224845; active = well fitted activation curve with a large enough effect in the signal ratio in the repeat runs, not every such curve was filed as active; the % refers to the signal ratio)
Method in brief: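 Wild-type CHO-K1 cells, plated overnight, exposed 3hr at 37C to 15 concentrations (0.76% DMSO final). Lysed, then HTRF anti-pH2AX (S139) cryptate and anti-H2AX-d2 antibodies, 24 hr room temperature; 665/620 nm emission read.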

[4] = qHTS assay to identify small molecule agonists of the hypoxia (HIF-1) signaling pathway (AID 1224846; active = well fitted activation curve with a large enough effect in the signal ratio in the repeat runs, not every such curve was filed as active; the % refers to the signal ratio)
Method in brief: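 Reporter induction in HRE-bla ME-180 cells is taken as agonism: cells sit 5 hrs after plating, receive compounds or DMSO only, incubate 17 hrs at 37C under 5% CO2, and are loaded with CCF4-AM for beta-lactamase FRET measurement.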

[5] = qHTS assay to identify small molecule agonists of H2AX - cell viability counter screen (AID 1224847; calls by dose curve; also: top concentration of the series differs between compounds; nearly all actives have a fitted effect of over 30% in size)
Method in brief: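 Compounds tested at 15 concentrations were incubated 3 hr at 37C with wild-type CHO-K1 cells; cellular ATP-based luminescence (CellTiter-Glo) indicated viability.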

[6] = qHTS assay to identify small molecule antagonists of the estrogen related receptor (ERR) signaling pathway from Tox21 library (AID 1224848); also: nearly all actives have a fitted effect of over 50% in size
Method in brief: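 Quantitative high-throughput format: ERR reporter cells (2,000/well) pre-incubated 6 h, treated 18 h at 37 C with compounds in DMSO alongside positive and negative controls, then read by ONE-Glo luminescence.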

[7] = qHTS assay to identify small molecule agonists of the estrogen related receptor (ERR) signaling pathway from Tox21 library (AID 1224849; calls by dose curve; also: nearly all actives have a fitted effect of over 15% in size); conditions: ERR reporter cell line, ONE-Glo luciferase, 18 h; at 92.4 µM (top of the series) unless noted
Method in brief: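 Tox21 compounds tested for ERR agonism in an NTP reporter cell line: 18 h treatment at 37 C, then ONE-Glo luminescence.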

[8] = qHTS RealTime-Glo MT Cell Viability Assay in HepG2 cells - 24 hour (AID 1224867); also: nearly all actives have a fitted effect of over 50% in size
Method in brief: (§1)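 Viability was tracked continuously by NanoLuc luminescence from prosubstrate reduced by living HepG2 cells, at successive time points over 40 h of compound exposure. Cells with reagent were preincubated 5 h at 37 °C before compound addition.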

[9] = qHTS RealTime-Glo MT Cell Viability Assay in HEK293 cells - 32 hour (AID 1224868); also: top concentration of the series differs between compounds; nearly all actives have a fitted effect of over 50% in size
Method in brief: (§2)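 Viability tracked continuously by luminescence as live cells reduce a prosubstrate for NanoLuc; HEK293 cells preincubated 5 h, compound-treated at 37 C, and read at 0, 8, 16, 24, 32 and 40 h.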

[10] = A CellTox Green Cytotoxicity Assay to monitor cytotoxicity in HEK293 cells - 0 hour (AID 1224869); also: nearly all actives have a fitted effect of over 50% in size
Method in brief: (§3)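 Tox21 screen in HEK293: membrane-impermeant cyanine dye fluoresces on binding dead-cell DNA; compound pinned 5 h post-seeding, plates held at 37 C, signal read repeatedly through 40 h.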

[11] = qHTS RealTime-Glo MT Cell Viability Assay in HepG2 cells - 40 hour (AID 1224870); also: nearly all actives have a fitted effect of over 50% in size
Method in brief: (§4)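 HepG2 cells (600/well) mixed with RealTime-Glo MT reagent, settled 5 h at 37 C/5% CO2 before compound addition. Nonlytic NanoLuc luminescence from viable-cell prosubstrate reduction read repeatedly during 40 h treatment at 37 C.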

[12] = A CellTox Green Cytotoxicity Assay to monitor cytotoxicity in HEK293 cells - 40 hour (AID 1224871); also: nearly all actives have a fitted effect of over 45% in size
Method in brief: as §3

[13] = qHTS RealTime-Glo MT Cell Viability Assay in HEK293 cells - 16 hour (AID 1224872)
Method in brief: as §2

[14] = qHTS RealTime-Glo MT Cell Viability Assay in HepG2 cells - 8 hour (AID 1224873); also: nearly all actives have a fitted effect of over 55% in size
Method in brief: as §4

[15] = qHTS RealTime-Glo MT Cell Viability Assay in HEK293 cells - 40 hour (AID 1224874); conditions: RealTime-Glo luminescence; max response: hits give low values; also: nearly all actives have a fitted effect of over 50% in size
Method in brief: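 HEK293 + NanoLuc + prosubstrate, 600 cells/well; 5 h, 37 C/5% CO2; compound 23 nL in DMSO by pintool; 37 C; luminescence read at 0, 8, 16, 24, 32 and 40 h time points.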

[16] = A CellTox Green Cytotoxicity Assay to monitor cytotoxicity in HEK293 cells - 24 hour (AID 1224875); also: nearly all actives have a fitted effect of over 45% in size
Method in brief: as §3

[17] = A CellTox Green Cytotoxicity Assay to monitor cytotoxicity in HepG2 cells - 16 hour (AID 1224876); also: nearly all actives have a fitted effect of over 45% in size
Method in brief: (§5)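 Measurements at 0, 8, 16, 24, 32 and 40 h of treatment captured CellTox Green fluorescence in HepG2 cells that had been co-plated with reagent and preincubated 5 h at 37 C/5% CO2.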

[18] = qHTS RealTime-Glo MT Cell Viability Assay in HepG2 cells - 32 hour (AID 1224877); also: nearly all actives have a fitted effect of over 55% in size
Method in brief: as §1

[19] = A CellTox Green Cytotoxicity Assay to monitor cytotoxicity in HepG2 cells - 24 hour (AID 1224878); also: nearly all actives have a fitted effect of over 45% in size
Method in brief: as §5

[20] = A CellTox Green Cytotoxicity Assay to monitor cytotoxicity in HepG2 cells - 40 hour (AID 1224879); also: nearly all actives have a fitted effect of over 40% in size
Method in brief: as §5
% is scaled to controls: 0 for no effect and ±100 for the full control effect.

NNS(=O)(=O)c1ccc(Oc2ccc(S(=O)(=O)NN)cc2)cc1
inactive: Potency [1] | Potency [2] | Potency [3] | outcome [4] | Potency [5] | Potency [6] | activity change, positive = activation [7] -13.2% | Potency [8] | Potency [9] | Potency [10] | Potency [11] | Potency [12] | Potency [13] | outcome [14] | max response [15] 0.181% | Potency [16] | Potency [17] | Potency [18] | Potency [19] | Potency [20]

CO[Si](C)(C)OC
inactive: Potency [1] | Potency [2] | Potency [3] | outcome [4] | Potency [5] | Potency [6] | activity change, positive = activation [7] 4.8% | Potency [8] | Potency [9] | Potency [10] | Potency [11] | Potency [12] | Potency [13] | outcome [14] | max response [15] -0.595% | Potency [16] | Potency [17] | Potency [18] | Potency [19] | Potency [20]

CCOC(=O)c1cc(=O)c2c(OCC(COc3cccc4oc(C(=O)OCC)cc(=O)c34)OC(=O)[C@@H](N)CCCCN)cccc2o1
inactive: Potency [1] | Potency [2] | Potency [3] | outcome [4] | Potency [5] | Potency [6] | activity change, positive = activation [7] 8.23% [at 42.5 µM] | Potency [8] | Potency [9] | Potency [10] | Potency [11] | Potency [12] | Potency [13] | max response [15] 3.47% | Potency [16] | Potency [17] | Potency [18] | Potency [19] | Potency [20]

CC/C=C\CCOC(=O)CCCCC
inactive: Potency [1] | Potency [2] | Potency [3] | outcome [4] | Potency [5] | Potency [6] | activity change, positive = activation [7] 5.28% | Potency [8] | Potency [9] | Potency [11] | Potency [13] | max response [15] -9.86% | Potency [16] | Potency [17] | Potency [18] | Potency [19] | Potency [20]

OCCN(CCO)CCN(CCO)CCO
inactive: Potency [1] | Potency [2] | Potency [3] | outcome [4] | Potency [5] | Potency [6] | activity change, positive = activation [7] -1.05% | Potency [8] | Potency [9] | Potency [10] | Potency [11] | Potency [12] | Potency [13] | outcome [14] | max response [15] -1.3% | Potency [16] | Potency [17] | Potency [18] | Potency [19] | Potency [20]

CC(C)C(=O)OC/C=C/c1ccccc1
inactive: Potency [1] | Potency [2] | Potency [3] | outcome [4] | Potency [5] | Potency [6] | activity change, positive = activation [7] 4.91% | Potency [8] | Potency [9] | Potency [10] | Potency [11] | Potency [12] | Potency [13] | outcome [14] | max response [15] -2.31% | Potency [16] | Potency [17] | Potency [18] | Potency [19] | Potency [20]

CCOC(=O)c1ccccc1O
inactive: Potency [1] | Potency [2] | Potency [3] | outcome [4] | Potency [5] | Potency [6] | activity change, positive = activation [7] 1.87% [at 42.5 µM] | Potency [8] | Potency [9] | Potency [10] | Potency [11] | Potency [12] | Potency [13] | outcome [14] | max response [15] 4.34% | Potency [16] | Potency [17] | Potency [18] | Potency [20]
